84 variants from a collection of fitness landscapes (doi:10.1016/j.celrep.2020.107928) can be followed below.

The labels stand for the following.
B1: Caulobacter ParB omega fusion; a variant is named by its letters at X, in order, B8GW30 (parent)
chain: MESVVVGEPGMSEGRRGLGRGLSALLGEVDAAPAQAPGEQLGGSREAPIEILQRNPDQPRRTFREEDLEDLSNSIREKGVLQPILVRPSPDTAGEYQIVAGERAWRAAQRAGLKTVPIMVRELDDLAVLEIGIIENVQRADLNVLEEALSYKVLMEKFERTQENIAQTIGKSXSHVANXMRLLXLPDEVQSYLVSGELTAXHARAIAAAADPVALAKQIIEGGLSVRETEALARKAPNLSAGKSKGGRPPRVKDTDTQALESDLSSVLGLDVSIDHRGSTGTLTITYATLEQLDDLCNRLTRGI

Whole data set: some 81,000 sequences, median “one-hybrid fitness for binding NBS DNA” near -0.1, cut for the highest 2% near 0.36. The full list was thinned out, with the highest values kept by preference. Some results are limits rather than exact numbers.

In this assay the parent is B1. Briefly: one-hybrid fitness for binding NBS DNA (the Noc-binding site; scaled: cognate 1, non-cognate 0); higher = stronger binding. The note with it: with NBS DNA site. An outline of the steps: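 In E. coli USO, a HIS3 reporter with its site placed 19 bp from the promoter was used to select Caulobacter ParB variants randomised at four specificity codons. Growth lasted 48 hours at 37°C on histidine-free M9 containing 0.1 mM IPTG and 5 mM 3-AT. Fitness was taken as the log change in variant-to-wild-type read ratio from Illumina sequencing of pre- and post-selection plasmids, rescaled between the non-cognate and cognate sites.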
Turning to LARA, the “one-hybrid fitness for binding NBS DNA” value was no more than 0.2.

Regarding ELER, the “one-hybrid fitness for binding NBS DNA” value is no more than 0.2.

PWIR: the “one-hybrid fitness for binding NBS DNA” value is no more than 0.2.

In the case of MRID, the “one-hybrid fitness for binding NBS DNA” value was no more than 0.2.

As for CPAI, the “one-hybrid fitness for binding NBS DNA” value is no more than 0.2.

Turning to RRAK, the “one-hybrid fitness for binding NBS DNA” value turned out to be 0.254.

For the variant RRAP, the “one-hybrid fitness for binding NBS DNA” value is no more than 0.2.

As to RRAS, the “one-hybrid fitness for binding NBS DNA” value was 0.655.

As to RILR, the “one-hybrid fitness for binding NBS DNA” value was determined as 0.27.

As for RIQD, the “one-hybrid fitness for binding NBS DNA” value is no more than 0.2.

As for RISN, the “one-hybrid fitness for binding NBS DNA” value was no more than 0.2.

On to RIHH, for which the “one-hybrid fitness for binding NBS DNA” value is no more than 0.2.

Take RIHP: the “one-hybrid fitness for binding NBS DNA” value was no more than 0.2.

Take RISR: the “one-hybrid fitness for binding NBS DNA” value was 0.386.

On to RIQH, for which the “one-hybrid fitness for binding NBS DNA” value is no more than 0.2.

Regarding RISD, the “one-hybrid fitness for binding NBS DNA” value was no more than 0.2.

For RIQR, the “one-hybrid fitness for binding NBS DNA” value was 0.38.

Turning to RIHR, the “one-hybrid fitness for binding NBS DNA” value turned out to be 0.477.

Regarding RIPR, the “one-hybrid fitness for binding NBS DNA” value was no more than 0.2.

RIYR: the “one-hybrid fitness for binding NBS DNA” value came out at 0.377.

For the variant PALM, the “one-hybrid fitness for binding NBS DNA” value was no more than 0.2.

In the case of HPME, the “one-hybrid fitness for binding NBS DNA” value was no more than 0.2.

Consider PIEV, for which the “one-hybrid fitness for binding NBS DNA” value is no more than 0.2.

Turning to KSHW, the “one-hybrid fitness for binding NBS DNA” value was no more than 0.2.

Consider VSAN, for which the “one-hybrid fitness for binding NBS DNA” value is no more than 0.2.

On to EYDR, for which the “one-hybrid fitness for binding NBS DNA” value was no more than 0.2.

AMER: the “one-hybrid fitness for binding NBS DNA” value was no more than 0.2.

For the variant ITVP, the “one-hybrid fitness for binding NBS DNA” value was no more than 0.2.

Consider GPTF, for which the “one-hybrid fitness for binding NBS DNA” value was no more than 0.2.

Regarding TCYM, the “one-hybrid fitness for binding NBS DNA” value is no more than 0.2.

RGSS: the “one-hybrid fitness for binding NBS DNA” value is no more than 0.2.

For WTNW, the “one-hybrid fitness for binding NBS DNA” value was no more than 0.2.

Take HPYT: the “one-hybrid fitness for binding NBS DNA” value was no more than 0.2.

Take GAIA: the “one-hybrid fitness for binding NBS DNA” value is no more than 0.2.

In the case of RIGH, the “one-hybrid fitness for binding NBS DNA” value is no more than 0.2.

As to RIIR, the “one-hybrid fitness for binding NBS DNA” value is no more than 0.2.

RIWN: the “one-hybrid fitness for binding NBS DNA” value was no more than 0.2.

Consider RIWR, for which the “one-hybrid fitness for binding NBS DNA” value worked out at 0.367.

For RIRR, the “one-hybrid fitness for binding NBS DNA” value is 0.638.

As to RIGD, the “one-hybrid fitness for binding NBS DNA” value is no more than 0.2.

In the case of RIWM, the “one-hybrid fitness for binding NBS DNA” value was no more than 0.2.

With RIRH, the “one-hybrid fitness for binding NBS DNA” value came to 0.333.

For the variant RIGR, the “one-hybrid fitness for binding NBS DNA” value worked out at 0.441.

For the variant ISCL, the “one-hybrid fitness for binding NBS DNA” value is no more than 0.2.

For YPMG, the “one-hybrid fitness for binding NBS DNA” value was no more than 0.2.

Regarding GWYC, the “one-hybrid fitness for binding NBS DNA” value was no more than 0.2.

On to RPAE, for which the “one-hybrid fitness for binding NBS DNA” value was no more than 0.2.

HFNL: the “one-hybrid fitness for binding NBS DNA” value is no more than 0.2.

On to RVQH, for which the “one-hybrid fitness for binding NBS DNA” value is no more than 0.2.

For the variant RVYR, the “one-hybrid fitness for binding NBS DNA” value was 0.359.

As for RVAR, the “one-hybrid fitness for binding NBS DNA” value was 0.396.

On to RVAH, for which the “one-hybrid fitness for binding NBS DNA” value is no more than 0.2.

Turning to RVWR, the “one-hybrid fitness for binding NBS DNA” value stood at 0.248.

Regarding RVQS, the “one-hybrid fitness for binding NBS DNA” value came out at 0.357.

With RVFR, the “one-hybrid fitness for binding NBS DNA” value is 0.34.

Turning to RVQR, the “one-hybrid fitness for binding NBS DNA” value was determined as 0.415.

For RVRR, the “one-hybrid fitness for binding NBS DNA” value is 0.626.

Turning to TANR, the “one-hybrid fitness for binding NBS DNA” value was no more than 0.2.

For the variant ERVW, the “one-hybrid fitness for binding NBS DNA” value was no more than 0.2.

Regarding TLWC, the “one-hybrid fitness for binding NBS DNA” value was no more than 0.2.

As for KAYA, the “one-hybrid fitness for binding NBS DNA” value was no more than 0.2.

For the variant QKKH, the “one-hybrid fitness for binding NBS DNA” value was 0.619.

With QKKE, the “one-hybrid fitness for binding NBS DNA” value was determined as 0.283.

Regarding QKKD, the “one-hybrid fitness for binding NBS DNA” value stood at 0.211.

As for QKVH, the “one-hybrid fitness for binding NBS DNA” value is no more than 0.2.

Consider QKKP, for which the “one-hybrid fitness for binding NBS DNA” value amounted to 0.26.

QKKI: the “one-hybrid fitness for binding NBS DNA” value is 0.337.

With QKKG, the “one-hybrid fitness for binding NBS DNA” value worked out at 0.332.

On to QKHQ, for which the “one-hybrid fitness for binding NBS DNA” value is no more than 0.2.

As to QKKN, the “one-hybrid fitness for binding NBS DNA” value is 0.42.

For the variant QKKS, the “one-hybrid fitness for binding NBS DNA” value worked out at 0.662.

For the variant QKKQ, the “one-hybrid fitness for binding NBS DNA” value is 0.384.

Take QKVQ: the “one-hybrid fitness for binding NBS DNA” value is 0.268.

With FAHG, the “one-hybrid fitness for binding NBS DNA” value was no more than 0.2.

As for SLHE, the “one-hybrid fitness for binding NBS DNA” value was no more than 0.2.

On to RHIK, for which the “one-hybrid fitness for binding NBS DNA” value is no more than 0.2.

Turning to GTLP, the “one-hybrid fitness for binding NBS DNA” value was no more than 0.2.

For PPRN, the “one-hybrid fitness for binding NBS DNA” value was no more than 0.2.

SIAA: the “one-hybrid fitness for binding NBS DNA” value was no more than 0.2.

With YQPS, the “one-hybrid fitness for binding NBS DNA” value is no more than 0.2.

KTAW: the “one-hybrid fitness for binding NBS DNA” value is no more than 0.2.

On to CMYT, for which the “one-hybrid fitness for binding NBS DNA” value is no more than 0.2.

Take DGST: the “one-hybrid fitness for binding NBS DNA” value is no more than 0.2.

As for AMAP, the “one-hybrid fitness for binding NBS DNA” value was no more than 0.2.
